Assay outcomes as filed in PubChem.
HTT cytoprotect – qHTS Multiplex Assay to Identify Dual Action Probes in a Cell Model of Huntington: Cytoprotection (ATP) | Potency, µM (doses to about 56.4 µM), without a hit: cytoprotection (ATP increase), hits mostly activators | hit rate 0.14% among 230,000 | PC12 HTT-Q103 induced, cytoprotection, ATP luminescence, 40 h | AID 1471, 2008; also: potency is read from the fitted curve at half-maximal effect; % of control where 0% means no effect; nearly all actives have a fitted effect of over 45% in size
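ATP quantification (ATPlite) reports survival of PC12 cells in which tebufenozide, 100 nM final, switches on Htt exon 1 with 103 glutamines linked to GFP; compounds are titrated.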
CBFb-RUNX1 inh – qHTS Assay for Compounds Blocking the Interaction Between CBF-beta and RUNX1 for the Treatment of Acute Myeloid Leukemia. Potency, µM (doses to about 59.8 µM), for inactives: at the highest dose activity, negative = inhibition, actives largely listed as inhibitors. Runt-related transcription factor 1 (Homo sapiens) + Core-binding factor subunit beta …. AlphaScreen CBFb-His/RUNX1-biotin binding, biochemical. 230,000 tested, under 10 active. AID 1477, 2009; also: % of control where 0% means no effect
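AlphaScreen proximity signal reports loss of binding between His-tagged CBF-beta and biotin-labelled RUNX1, each at 30 nM. Proteins are pre-associated for 20 minutes, compounds added for 15 minutes, then beads for 90 minutes, all at ambient temperature.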
HttQ103 aggreg – qHTS Multiplex Assay to Identify Dual Action Probes in a Cell Model of Huntington: Aggregate Formation (GFP). PC12 HttQ103-GFP aggregates, Acumen cytometry, 40 h. hit rate 1.1% among 220,000. Potency, µM (highest dose often 46.1 µM), for inactives: at the top dose activity change, negative = inhibition, usual class: inhibitors. AID 1688, 2009; also: potency is read from the fitted curve at half-maximal effect; % is scaled to controls: 0 for no effect and ±100 for the full control effect; nearly all actives have a fitted effect of over 60% in size
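Using laser scanning cytometry, GFP-positive aggregates were counted after lysis of PC12 cells induced with 100 nM tebufenozide to express HTT exon 1 Q103–GFP. Compounds were tested in titration.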
ALDH1A1 block – qHTS Assay for Inhibitors of Aldehyde Dehydrogenase 1 (ALDH1A1) | Aldehyde dehydrogenase 1A1 (Homo sapiens), P00352 | Purified ALDH1A1, NADH fluorescence, propionaldehyde substrate | Potency, µM (doses to about 75.3 µM), for the others: top-dose activity, negative = inhibition, hits mostly inhibitors | hit rate 7.3% among 220,000 | AID 1030, 2008; active = well fitted inhibition curve with a large enough effect, not every such curve was filed as active; inconclusive = small, poorly fitted or top-dose-only effect, or another doubt; inactive = no such curve, though single readings can be large or run the other way;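 also: potency is read from the fitted curve at half-maximal effect; plate controls were no enzyme wells and a reference inhibitor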
HPGD inh – qHTS Assay for Inhibitors of HPGD (15-Hydroxyprostaglandin Dehydrogenase) | Potency, µM, without a hit: at the top dose activity change, negative = inhibition, usual class: inhibitors | hit rate 4.3% among 150,000 | purified HPGD, NADH fluorescence kinetic, PGE2 substrate; active = well fitted inhibition curve with a large enough effect, not every such curve was filed as active; inconclusive = small, poorly fitted or top-dose-only effect, or another doubt; inactive = no such curve, though single readings can be large or run the other way; also: potency is read from the fitted curve at half-maximal effect; % is scaled to controls: 0 for no effect and ±100 for the full control effect
Target sequence (P15428 whole entry, looked up): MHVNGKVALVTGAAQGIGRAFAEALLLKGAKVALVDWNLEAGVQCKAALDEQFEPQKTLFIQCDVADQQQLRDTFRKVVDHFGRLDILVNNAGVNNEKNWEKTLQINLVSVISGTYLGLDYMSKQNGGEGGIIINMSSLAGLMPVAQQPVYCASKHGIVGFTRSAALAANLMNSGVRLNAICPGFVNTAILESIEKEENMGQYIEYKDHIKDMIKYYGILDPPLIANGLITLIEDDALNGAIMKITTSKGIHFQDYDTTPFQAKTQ
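NADH formation kinetics: reaction with 30 uM PGE2 and 1 mM NAD+ (final), 20 nM enzyme, Tris-HCl pH 8 with Tween 20, after 15 min compound preincubation at room temperature. Fluorescence change, last versus first of five reads.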
PNC assembly inh – High Content Assay for Compounds that inhibit the Assembly of the Perinucleolar Compartment; PC3M PTB-GFP, PNC prevalence imaging, 16 h; hits give low values; activity change (PNC), negative = inhibition, % at 10 µM; hit rate 3.1% among 140,000; AID 2417, 2010;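 active = readout at or below -70, meaning at least 70% loss of cells showing the perinucleolar compartment, a nuclear body marking cancer cells; inconclusive = readout between -30 and a set limit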;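 also: plate controls were DMSO wells for no effect and camptothecin positive control wells for full effect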
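Read-out is percentage of cells bearing a perinucleolar compartment, from automated 20x imaging of fixed, Hoechst-stained PC3M PTB-GFP cells. Cells were seeded 4 h, then exposed 16 h to compound (23 nl of library stock) in duplicate plates.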
Active calls of the source: *; ? = inconclusive; . = no result given; [ ] = dose if it differs, or a comment. Hits are enriched below; roughly 11% of the tested compounds scored in any of these assays. Unless noted, calls follow the shape of the dose curve; as a rule, active = well fitted curve in the direction sought with a large enough effect; inconclusive = small, poorly fitted or top-dose-only effect, or another doubt; inactive = no such curve, though single readings can be large; an effect the other way counts as inactive or inconclusive.

SMILES	HTT cytoprotect	CBFb-RUNX1 inh	HttQ103 aggreg	ALDH1A1 block	HPGD inh	PNC assembly inh
N#CC1=C(N)SC(N)=C(C#N)C1c1ccc([N+](=O)[O-])cc1	22%[10 µM]	-11%	15%	10µM*	?	50
CCn1ncc([N+](=O)[O-])c1C(=O)Nc1ccc(C(=O)N2CCCCC2)cc1	.	4%	-12%	?	2.2µM*	15
COc1ccc(NC(=O)c2ccccc2-c2ccccc2)cc1	-13%	1%	2%[9.22 µM]	-2%	.	.
O=C(COC(=O)C1CCCCC1)Nc1ccc(S(=O)(=O)N2CCOCC2)cc1	-38%	-3%	28%	-12%	.	.
O=S(=O)(NC(=S)NC1CCCCC1)c1ccc(Cl)cc1	-24%	5%	10%	25µM*	.	.
Cc1cc(C)cc(C(=O)OCC(=O)NCc2cccs2)c1	16%[10 µM]	-2%	4%	11%	-20%	30
CCN(CC)S(=O)(=O)c1cccc(C(=O)NC(C(=O)NC2=NCCS2)C(C)C)c1 (centres undefined)	-40%	-3%	-12%	-5%	-6%	-116*
O=C(Nc1ccccc1)NC1CCN(Cc2nnnn2C2CCCCC2)CC1	-26%	-4%	14%	14µM*	-11%	-15
Cn1cccc1C(=O)N1CCC2(CCCN(Cc3nccs3)C2)CC1	-1%	.	.	-3%	-1%	.
CC1CCc2nc3ccc(S(=O)(=O)N4CCC(C(=O)NC5CCCC5)CC4)cc3c(C(=O)O)c2C1 (centres undefined)	-16%	-9%	6%	40µM*	-25%	-8
COc1ccc(CN(C(=O)c2nsc(Cl)c2Cl)C(C(=O)NC2CCCC2)c2ccc(C)cc2)cc1 (centres undefined)	10%[10 µM]	7%	-15%	13µM*	-9%	3
CCC(Sc1nc2cc3c(cc2c(=O)n1Cc1ccco1)OCO3)C(=O)NCCOC (centres undefined)	-18%	6%	0%	2.2µM*	-5%	-24
CCOC(=O)C1=CC2(CC)CCCN3CCc4c(n1c1ccccc41)C32 (centres undefined)	12%	12%	16%	-1%	.	.
Cc1ccc(SCc2ccc(C(=O)N3CCCCC3)cc2)cc1	-20%	8%	8%[9.22 µM]	4µM*	.	.
COCCNC(=O)CC(c1ccccc1)c1ccccc1	-9%	3%	4%	8%	14µM*	20
COc1ccccc1N1CCN(/N=C/c2cc([N+](=O)[O-])ccc2Cl)CC1	-18%	?	-27%	22µM*	.	.
CNC(=O)CSc1nnc(-c2cc(C)cc(C)c2)o1	2%	-2%	-6%	4%	-10%	-103*
Cc1cc(C(=O)CSc2nnnn2-c2ccccc2)c(C)n1CCc1ccccc1	?	1%	-1%	?	-14%	91
O=C(NCCc1c[nH]c2ccccc12)c1ccccc1O	.	-2%	.	.	.	.
Cc1cc(Oc2ccc(OCC(N)=O)nn2)nc(Cl)n1	-17%	-2%	25%	2%	.	.
CCCNC(=O)c1ccc(N(Cc2ccccc2)S(C)(=O)=O)cc1	9%	-1%	20%	11%	-12%	-112*
CC1=NN(Cc2ccccc2)C(=O)C1C(c1ccncc1)C(C#N)C#N (centres undefined)	4%[10 µM]	-7%	-3%[9.22 µM]	.	.	.
CC1=NNC(=O)/C1=C\c1cn(-c2ccccc2)nc1-c1ccccc1	-54%[1.9 µM]	11%	-34%[9.22 µM]	-9%	.	.
O=C(/C=C/c1cccs1)N1CCCCC1	-57%	4%	-17%[9.22 µM]	?	.	.
